Results filed as inconclusive are left out. The source made the active and inactive calls. The call rests on the fitted dose curve; in most records, active means well fitted inhibition curve with a large enough effect; inconclusive means small, poorly fitted or top-dose-only effect; inactive means flat fitted curve, though single readings scatter.
What was measured:
Test in all cases: Cytotoxic Profiling of Annotated Libraries Using Quantitative High-Throughput Screening (AID 1296008); further: nearly all actives have a fitted effect of over 60% in size
Settings in all cases: Five cell lines viability, CellTiter-Glo ATP luminescence, 48-72 h; max response: active compounds read low
CRL-7250 = system: CRL-7250
Summary of the method: (§1)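 Compounds were pin-transferred onto cells and incubated 48 or 72 hr at 37 degree Celsius, 95% humidity. CellTiter-Glo was added, plates sat 10 min at room temperature, then ATP-coupled luminescence was imaged as the viability read-out.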

HEK293 = system: HEK293
Summary of the method: as §1

HaCat = system: HaCat
Summary of the method: as §1

KB-3-1 = system: KB-3-1
Summary of the method: as §1

NIH3T3 = system: NIH3T3
Summary of the method: as §1
On the % scale 0 is the no-effect control and ±100 the full control effect; potency means the concentration at half of the fitted maximal effect.

COc1c(C)c(OCC=C(C)C)cc2c1COC2=O
inactive: max response (CRL-7250) -4.58% | max response (HEK293) 3.79% | outcome (HaCat) | max response (KB-3-1) 4.15% | max response (NIH3T3) 2.66%

OC[C@H]1O[C@@H](OCCc2ccccc2)[C@H](O)[C@@H](O)[C@@H]1O
inactive: max response (CRL-7250) -3.7% | max response (HEK293) 3.92% | outcome (HaCat) | max response (KB-3-1) 6.47% | max response (NIH3T3) 4.48%

CC/C=C\CC1C(CC(=O)O)CCC1OC1OC(CO)C(O)C(O)C1O (stereo not given)
inactive: outcome (CRL-7250) | max response (HEK293) 0.263% | outcome (HaCat) | max response (KB-3-1) 8.15% | outcome (NIH3T3)

CCC[C@H](N[C@@H](C)C(=O)N1[C@H](C(=O)O)C[C@@H]2CCCC[C@@H]21)C(=O)O
inactive: max response (CRL-7250) -2.24% | max response (HEK293) 3.79% | outcome (HaCat) | max response (KB-3-1) -5.15% | max response (NIH3T3) -10.2%

O=C(O)c1cccc(C(=O)CCC2OC(n3cnc4c(=O)[nH]cnc43)C(O)C2O)c1 (stereo not given)
inactive: outcome (CRL-7250) | max response (HEK293) -2.52% | outcome (HaCat) | max response (KB-3-1) 3.59% | outcome (NIH3T3)

O=C(NC/C=C/CN1CCN(c2cccc(Cl)c2Cl)CC1)c1ccc(-c2ccccn2)cc1
active: Potency (HEK293) 13 µM
inactive: max response (CRL-7250) -4.15% | outcome (HaCat) | max response (KB-3-1) -2.38% | max response (NIH3T3) 2.53%

C/C=C(\C)C(=O)O[C@H]1C=CC(=O)O[C@H]1/C=C/[C@H](O)[C@@H](C)O
inactive: max response (CRL-7250) 4.14% | max response (HEK293) -103% | outcome (HaCat) | outcome (KB-3-1) | max response (NIH3T3) -1.43%

CC1(C)C(=O)CCC2(C)C1C(O)C=C1COC(=O)C12O (stereo not given)
inactive: max response (CRL-7250) -15.2% | max response (HEK293) -3.58% | outcome (HaCat) | max response (KB-3-1) 7.63% | max response (NIH3T3) -3.93%

C=C1C2(C)CC3C4(C)C=CC(=O)OC(C)(C)C4CCC3(C)C1(C(=O)OC)C(=O)C(C)(O)C2=O (stereo not given)
inactive: max response (CRL-7250) -7.15% | max response (HEK293) -101% | outcome (HaCat) | outcome (KB-3-1) | outcome (NIH3T3)

CC(C)[C@](O)(c1ccc2cc(OC(F)F)c(OC(F)F)cc2c1)c1cn[nH]n1
inactive: outcome (CRL-7250) | max response (HEK293) -21.3% | outcome (HaCat) | max response (KB-3-1) -6.26% | max response (NIH3T3) 1.17%

CC1=C(CCC(C)O[C@@H]2O[C@H](CO)[C@@H](O)[C@H](O)[C@H]2O)C(C)(C)CC(O)C1 (stereo not given in full)
inactive: max response (CRL-7250) -1.39% | max response (HEK293) 1.2% | max response (HaCat) -0.421% | max response (KB-3-1) 1.93% | outcome (NIH3T3)

O=C(O)CC1CCC(c2ccc(NC(=O)c3nnc(Nc4ccc(F)c(F)c4)o3)cc2)CC1 (stereo not given)
inactive: max response (CRL-7250) 1.15% | max response (HEK293) 1.04% | outcome (HaCat) | outcome (KB-3-1) | outcome (NIH3T3)

CC1OC(OC2CCC3(C)C(CCC4(C)C3C=CC35OCC6(CCC(C)(C)CC63)CCC45C)C2(C)CO)C(OC2OC(CO)C(O)C(O)C2O)C(O)C1OC1OC(CO)C(O)C(O)C1O (stereo not given)
inactive: max response (CRL-7250) -0.103% | max response (HEK293) -1.62% | outcome (HaCat) | outcome (KB-3-1) | outcome (NIH3T3)

CC(=O)OCC1OC(O[C@H]2CC[C@]34C[C@]35CC(O)[C@]3(C)[C@@H]([C@H](C)CC/C=C(\C)C(=O)O)C(O)C[C@@]3(C)C5CC[C@H]4C2(C)C)C(O)C(O)C1OC1OCC(O)C(O)C1O (stereo not given in full)
inactive: max response (CRL-7250) -0.106% | max response (HEK293) -3.14% | max response (HaCat) 2.3% | max response (KB-3-1) 7.5% | outcome (NIH3T3)

CC1(C)COC(=O)[C@@H]1O[C@@H]1O[C@H](CO)[C@@H](O)[C@H](O)[C@H]1O
inactive: max response (CRL-7250) 4.71% | max response (HEK293) 0.945% | outcome (HaCat) | outcome (KB-3-1) | max response (NIH3T3) 0.729%

N=C(N)c1ccc2nc(-c3cc(CC(=O)NC(CC(=O)O)C(=O)O)cc(-c4cc(S(N)(=O)=O)ccc4O)c3O)[nH]c2c1 (stereo not given)
inactive: max response (CRL-7250) -1.88% | max response (HEK293) 1.8% | outcome (HaCat) | outcome (KB-3-1) | max response (NIH3T3) -8.69%

C/C=C(\C)C(=O)OC[C@H]1O[C@H](O[C@H]2O[C@H](CO)[C@@H](O)[C@H](O)[C@H]2O[C@@H]2O[C@H](CO)[C@@H](O)[C@H](O)[C@H]2O)[C@H](O[C@@H]2O[C@H](CO)[C@@H](O)[C@H](O)[C@H]2O)[C@@H](O)[C@@H]1O
inactive: max response (CRL-7250) 0.965% | max response (HEK293) -1.76% | outcome (HaCat) | outcome (KB-3-1) | outcome (NIH3T3)

C=C(C)[C@@H]1CC[C@]2(CO)CC[C@]3(C)[C@H](CC[C@@H]4[C@@]5(C)CC[C@H](O)C(C)(C)[C@@H]5CC[C@]43C)[C@@H]12
inactive: max response (CRL-7250) 1.98% | max response (HEK293) 3.79% | max response (HaCat) 2.42% | outcome (KB-3-1) | outcome (NIH3T3)

CC(=O)O[C@@]1(C)[C@@H]2CC(=C(C)C)C(=O)C[C@@]2(C)CC[C@H]1OC(=O)C1(C)OC1C (stereo not given in full)
inactive: max response (CRL-7250) 1.92% | max response (HEK293) -20.6% | max response (HaCat) 0.799% | max response (KB-3-1) 0.573% | outcome (NIH3T3)

CC[C@@H](C)[C@H](N)C(=O)N1Cc2ccccc2C1
inactive: max response (CRL-7250) -11.3% | max response (HEK293) -17.7% | outcome (HaCat) | max response (KB-3-1) -3.64% | max response (NIH3T3) 0.412%

CC(C)C1(O)NC(=O)C(CC2(O)c3ccccc3N3C(=O)C(C)(C)NC32)n2c1nc1ccccc1c2=O (stereo not given)
inactive: outcome (CRL-7250) | outcome (HEK293) | max response (HaCat) -2.62% | outcome (KB-3-1) | max response (NIH3T3) -5.54%

Cc1cc(OCCN2CCOCC2)nn1-c1ccc2ccccc2c1
inactive: max response (CRL-7250) -11.2% | max response (HEK293) -15.6% | outcome (HaCat) | max response (KB-3-1) -10.7% | max response (NIH3T3) 2.01%

CN(C)CCC[C@]1(c2ccc(F)cc2)OCc2cc(C#N)ccc21
inactive: max response (CRL-7250) 1.86% | max response (HEK293) -1.92% | outcome (HaCat) | max response (KB-3-1) -2.48% | outcome (NIH3T3)

C/C(=C\CO)CC/C=C(\C)C(=O)O[C@@H]1O[C@H](CO)[C@@H](O)[C@H](O)[C@H]1O
inactive: max response (CRL-7250) -4.11% | max response (HEK293) 1.04% | outcome (HaCat) | outcome (KB-3-1) | max response (NIH3T3) 1.84%

COc1ccccc1Oc1c(NS(=O)(=O)c2ccc(C)cn2)nc(-c2ccncc2)nc1OC
inactive: max response (CRL-7250) 3.94% | max response (HEK293) -4.09% | outcome (HaCat) | outcome (KB-3-1) | max response (NIH3T3) 0.566%

COc1cc(C)c(C(=O)NC2C(C)OC(OC3CCC(C)C4C3C=C(C)C3/C(C)=C\CC/C(C)=C/C5(C)C=C(C(=O)O)C(C)CC56OC(=O)/C(=C(\O)C34C)C6=O)C(O)C2(C)O)c(O)c1 (stereo not given)
inactive: max response (CRL-7250) -0.565% | max response (HEK293) -0.938% | outcome (HaCat) | max response (KB-3-1) -0.929% | outcome (NIH3T3)

C=C1CCC2[C@](C)(CCC[C@]2(C)C(=O)O)[C@H]1CC/C(C)=C/C(=O)OC (stereo not given in full)
inactive: max response (CRL-7250) -5.17% | max response (HEK293) -8.16% | outcome (HaCat) | outcome (KB-3-1) | max response (NIH3T3) 0.39%

Cc1ccccc1-c1cc(N2CCN(C)CC2)ncc1N(C)C(=O)C(C)(C)c1cc(C(F)(F)F)cc(C(F)(F)F)c1
inactive: max response (CRL-7250) 1.9% | max response (HEK293) -6.53% | max response (HaCat) -0.694% | max response (KB-3-1) -5.47% | outcome (NIH3T3)

C=C1[C@H]2CCC3[C@]4(C)CCC[C@@](C)(C(=O)O)C4CC[C@]3(C2)[C@H]1OC(C)=O (stereo not given in full)
inactive: max response (CRL-7250) -1.83% | max response (HEK293) 3.77% | outcome (HaCat) | outcome (KB-3-1) | outcome (NIH3T3)

Cc1nc(-c2cccnc2)sc1C(=O)Nc1ccccc1-c1cn2c(CN3CCOCC3)csc2n1
inactive: max response (CRL-7250) -2.14% | max response (HEK293) -4.67% | outcome (HaCat) | max response (KB-3-1) -10.4% | max response (NIH3T3) -1.07%

Fc1cccc(CN(C2=NCCN2)c2c(Cl)cccc2Cl)c1
inactive: max response (CRL-7250) -5.57% | max response (HEK293) -13.5% | max response (HaCat) 0.445% | max response (KB-3-1) 5.56% | outcome (NIH3T3)

O=C(OC[C@H]1O[C@H](O[C@]2(CO)O[C@H](CO)[C@@H](O)[C@@H]2O)[C@H](O)[C@@H](O)[C@@H]1O)c1ccc(O)cc1
inactive: max response (CRL-7250) -3.61% | max response (HEK293) 1.1% | outcome (HaCat) | max response (KB-3-1) 0.316% | max response (NIH3T3) -10.5%

COc1cc(/C=C/c2ccccc2)c(C(=O)O)c(O)c1CC=C(C)C
inactive: max response (CRL-7250) -4.97% | max response (HEK293) 2.12% | outcome (HaCat) | max response (KB-3-1) 6.27% | max response (NIH3T3) 3.69%

COc1cc(O)cc2c1C(=O)OC(C)C2 (stereo not given)
inactive: max response (CRL-7250) 4.54% | max response (HEK293) 4.69% | outcome (HaCat) | max response (KB-3-1) 3.07% | max response (NIH3T3) -0.229%

O=C(OC(C(F)(F)F)C(F)(F)F)N1CCN(Cc2cccc(Oc3ccccc3)c2)CC1
inactive: outcome (CRL-7250) | max response (HEK293) -26.5% | outcome (HaCat) | max response (KB-3-1) -5.42% | max response (NIH3T3) 4.82%

CC(O)C1CCC2C3CCC4CC(OC5OC(C(=O)O)C(O)C(O)C5O)CCC4(C)C3CCC12C (stereo not given)
inactive: max response (CRL-7250) -11.7% | max response (HEK293) -10.1% | outcome (HaCat) | max response (KB-3-1) -9.6% | max response (NIH3T3) -3.21%

CCC(C)/C=C(C)/C=C/C1=CC2=CC(=O)C(C)(O)C(OC(C)=O)C2CO1 (stereo not given)
inactive: outcome (CRL-7250) | max response (HEK293) -22.7% | max response (HaCat) 4.74% | max response (KB-3-1) -4.84% | outcome (NIH3T3)

CC(=O)OC1C(C)C2C(OC3OC(CO)C(O)C(O)C3O)OC=C(C(=O)O)C2C1OC(=O)c1ccccc1 (stereo not given)
inactive: outcome (CRL-7250) | max response (HEK293) 1.6% | max response (HaCat) -7.28% | outcome (KB-3-1) | outcome (NIH3T3)

CC1=C[C@H](O)[C@H]2C(C)(C)CCC[C@]2(C)[C@@]1(O)CO
inactive: max response (CRL-7250) -1.57% | max response (HEK293) -4.11% | max response (HaCat) 3.1% | outcome (KB-3-1) | outcome (NIH3T3)

C=C1CC/C=C(/CO)C(=O)C[C@@H]2[C@@H]1C[C@@]2(C)COC(C)=O
inactive: outcome (CRL-7250) | max response (HEK293) -4.3% | outcome (HaCat) | max response (KB-3-1) 5.17% | outcome (NIH3T3)

CC1(C(=O)O)CCCC2(C)C3CC4C5CC3(CCC12)CC45C (stereo not given)
inactive: max response (CRL-7250) -3.47% | max response (HEK293) 2.22% | outcome (HaCat) | max response (KB-3-1) 4.9% | max response (NIH3T3) -21.3%

COc1c(O[C@@H]2O[C@H](CO)[C@@H](O)[C@H](O)[C@H]2O)c(CCC(=O)O)cc2ccoc12
inactive: max response (CRL-7250) -9.14% | max response (HEK293) -0.3% | outcome (HaCat) | max response (KB-3-1) 2.96% | max response (NIH3T3) 0.4%

Source: PubChem BioAssay (NCATS)
